The full list was thinned out, with hits kept by preference.
Artemis endo inh: Artemis (human) endonuclease inhibition. Q96SD1. actives 0.78% (n = 30,000). inhibition, % at 10 µM. recombinant Artemis, quenched FAM hairpin cleavage fluorescence;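 active = at 10 µM dose, at least 30% inhibition, measured as corrected fluorescence normalized to stimulator and neutral control wells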
Target sequence (Q96SD1 whole entry, looked up): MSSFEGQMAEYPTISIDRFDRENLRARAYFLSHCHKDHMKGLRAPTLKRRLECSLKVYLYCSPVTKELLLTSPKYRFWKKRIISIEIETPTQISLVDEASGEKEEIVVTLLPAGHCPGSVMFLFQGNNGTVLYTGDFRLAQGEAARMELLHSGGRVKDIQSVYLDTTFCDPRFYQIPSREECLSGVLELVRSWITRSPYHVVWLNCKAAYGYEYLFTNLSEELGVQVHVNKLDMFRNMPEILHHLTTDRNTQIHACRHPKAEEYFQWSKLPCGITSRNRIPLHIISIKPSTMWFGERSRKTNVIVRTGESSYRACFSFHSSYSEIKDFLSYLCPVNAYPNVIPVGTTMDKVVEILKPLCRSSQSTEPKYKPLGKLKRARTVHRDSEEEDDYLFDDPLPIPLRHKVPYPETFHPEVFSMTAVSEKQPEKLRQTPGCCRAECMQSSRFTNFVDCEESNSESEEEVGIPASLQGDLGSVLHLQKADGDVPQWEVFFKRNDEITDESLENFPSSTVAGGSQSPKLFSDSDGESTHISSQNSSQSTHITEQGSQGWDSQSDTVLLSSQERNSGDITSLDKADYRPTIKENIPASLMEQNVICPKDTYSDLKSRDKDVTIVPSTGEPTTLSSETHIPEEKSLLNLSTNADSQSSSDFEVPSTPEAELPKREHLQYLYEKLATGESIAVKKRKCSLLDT
Each line names hits and unclear results; the compound was inactive in the other large screens.

CC1=NOC(=O)/C1=C\c1ccc(-c2cc(Cl)ccc2Cl)o1	Artemis endo inh 37
Cc1ccc(/C=C/c2ccc(=O)n(Cc3ccccc3Cl)n2)cc1	none
Cc1[nH]c2ccc(Br)cc2c(=O)c1CN1CCOCC1	none
CC(C(=O)Nc1ccccc1Sc1ccccc1)N(c1ccccc1)S(C)(=O)=O (configuration not stated)	none
CCOc1cccc(C(=O)NC(=S)Nc2ccc(N3CCCC3)cc2)c1	Artemis endo inh 43
C=CCN(CCNP(=O)(OCC)OCC)CP(=O)(OCC)OCC	none
CCCCC(=O)Nc1ccc(N2CCCC2)cc1	Artemis endo inh 44
CC(=O)c1sc2nc(-c3cccs3)cc(C(F)(F)F)c2c1N	none
Cc1[nH]n2c(=O)c3c(nc2c1-c1ccccc1)CCC3	none
COc1ccc(S(=O)(=O)Nc2c(C)ccc3nsnc23)cc1OC	none
Cc1cc(C)cc(C(=O)N(NC(=O)Nc2ccc(Cl)cc2)C(C)(C)C)c1	none
Cc1ccc(CCNc2ccccc2C)cn1	none
CCOC(=O)C(C(=O)OCC)C(C(=O)OCC)N1CCOCC1 (configuration not stated)	none
CCNC(=O)CSc1ncnc2sccc12	none
CC(C)NC(=O)c1sc2nc3c(c(-c4cccs4)c2c1N)CN(C)CC3	none
Cc1cccc(NC(=O)c2sc3nc4c(c(-c5cccs5)c3c2N)CN(C)CC4)c1	Artemis endo inh 40
CC(=O)N(Cc1ccc(F)cc1)C1=C(NCc2ccccc2)C(=O)c2ccccc2C1=O	Artemis endo inh 39
Cc1ccc(S(=O)(=O)N/N=C/c2c(C)nn(-c3ccccc3)c2C)cc1	none
CCC(=O)N1CCN(c2ccc(NC(=S)NC(=O)c3cccc([N+](=O)[O-])c3)cc2)CC1	none
CCOC(=O)c1ccc(NC(=O)COc2ccc(S(=O)(=O)NC(C)(C)C)cc2)cc1	none
COc1ccccc1C(=O)Nc1ccc(N2CCN(Cc3ccccc3)CC2)cc1	none
O=C(N/C=N/OCc1ccc(Cl)cc1Cl)NOCc1ncc(C(F)(F)F)cc1Cl	none
Oc1cccc(-c2nc3ccc4ccccc4c3c3c2CCC3)c1	none
O=C(Cc1ccccc1)Nc1ccc(N2CCCC2)cc1	Artemis endo inh 59
Cc1c(C)n(C)c2ccc(C(=O)Nc3cccc4ccccc34)cc12	none
O=c1ccc2cc3c([nH]c4ccc(Br)cc43)oc-2c1O	Artemis endo inh 81
Cc1cc(NC(=O)c2sccc2C)n(-c2cccc(Cl)c2)n1	none
COCCN(CC(=O)Nc1ccccc1)S(=O)(=O)c1ccc(S(=O)(=O)N2CCCC2)cc1	none
COc1ccc2[nH]c3c(NCCN(C(C)C)C(C)C)ncnc3c2c1	none
C=CCNS(=O)(=O)CC12CCC(CC1=O)C2(C)C (configuration not stated)	none
Cc1cc(NC(=O)NC2CCCN2S(=O)(=O)c2ccc(Cl)cc2)no1 (configuration not stated)	none
COc1cc(NCCCC(C)N)c2ncccc2c1 (configuration not stated)	Artemis endo inh 55
CCC(=O)Nc1ccc(N2CCN(Cc3ccccc3)CC2)cc1	none
COc1ccc(OC)c(NC(=O)c2ccccc2NS(=O)(=O)c2cccc3cccnc23)c1	none
COC(=O)CN(c1cccc(F)c1)S(C)(=O)=O	none
CCN(CC)c1cnn(C/C(=N\OC)c2ccc(Cl)cc2)c(=O)c1Br	none
Cc1[nH]n2c(=O)c3c(nc2c1-c1ccc(Cl)cc1)CCC3	none
CCCC(=O)N1CCN(c2ccc(NC(=O)C(C)(C)C)cc2)CC1	none
CC(=O)c1cc(C#N)c(Oc2ccc(Cl)cc2Cl)nc1C	none
Cn1c(-c2ccc(C=O)s2)nc2c3ccccc3c3ccccc3c21	Artemis endo inh 46
CCCCn1c(=NC(=O)c2ccc3c(c2)OCO3)c(C#N)cc2c(=O)n3cccc(C)c3nc21	Artemis endo inh 40
CCN(CC)CCNS(=O)(=O)c1ccc(OC)c(Br)c1	none
CCCCOc1cccc(C(=O)NNC(=S)NC2CCCCC2)c1	none
CCc1nc(SCc2ccc(F)cc2)[nH]c(=O)c1C#N	none
Cc1cc(C)c(C)c(S(=O)(=O)N2CCN(CC(=O)NC(=O)NCc3ccccc3)CC2)c1C	none
CC(C)N(CCNC(=O)C1CCC(=O)N1Cc1ccc(F)cc1)Cc1ccccc1 (configuration not stated)	none
CCCC(=O)Nc1ccc(N2CCOCC2)cc1	none
N#Cc1c(NC(=O)CSc2ncnc3sccc23)oc(-c2ccco2)c1-c1ccco1	Artemis endo inh 31
COc1ccccc1C(=O)Nc1ccc(N2CCCCC2)cc1	none
N#Cc1ccsc1NC(=O)CSc1ncnc2ccccc12	none
C/C(CC(=O)Nc1ccc(OCc2ccccc2)cc1)=N\NC(=O)C(=O)Nc1ccc(C)c(Cl)c1	none
CCC1CCc2c(sc3nc(SCC(=O)NCc4ccco4)n(-c4ccccc4)c(=O)c23)C1 (configuration not stated)	none
CCCOC(=O)C1=C(C)OC23OC(N)=C(C#N)C12C(=O)c1ccccc13 (configuration not stated)	none
CCCCOc1cccc(C(=O)Nc2ccc(N3CCN(CC)CC3)cc2)c1	none
CCOC(=O)c1cnn(-c2ccccc2)c1-n1cccc1C(=O)C(=O)Nc1ccccc1	none
Clc1ccc(CON/C=N/c2ncnc3sccc23)c(Cl)c1	none
Nc1[nH]n2c(=O)c3c(nc2c1N=Nc1ccc(Cl)cc1)CCCC3	Artemis endo inh 30
CCNC(=O)c1cc2c(=O)n3cccc(C)c3nc2n(Cc2ccc(C)cc2)c1=N	none
O=C(C1COc2ccccc2O1)N1CCc2ccccc2C1 (configuration not stated)	none
C=CCNC(=S)N/N=C/c1ccc(-c2cc(Cl)ccc2Cl)o1	none
O=C(Nc1ccc(N2CCCC2)cc1)C(c1ccccc1)c1ccccc1	Artemis endo inh 52
CC(C)C(=O)Nc1ccc(N2CCCC2)cc1	none
COC(=O)c1ccc(Cl)c(-c2ccc(/C=N/NC(=O)Nc3ccccc3)o2)c1	none
CCOC(=O)c1cc2c(=O)n3cccc(C)c3nc2n(CC2CCCO2)c1=NC(C)=O (configuration not stated)	none
Cn1c(NCc2ccccc2)cc(=O)n(C)c1=O	none
CC(Sc1ccccc1)C(=O)Nc1ccccc1C(=O)N1CCOCC1 (configuration not stated)	none
BrC(=C\c1ccccc1)/C=N/N1CCN(c2ccccn2)CC1	none
O=c1c(O)c(-c2ccc3c(c2)OCO3)oc2ccccc12	none
